tim23-1 inh: growth inhibitors of tim23-1 mutant yeast; S. cerevisiae tim23-1 growth, BacTiter-Glo luminescence, 24 h; 330,000 tested, 1.3% active; inhibition, % at 20 µM;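 active = growth inhibition of the mutant yeast at or above 50%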;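 note: temperature-sensitive mutant grown at 25 °C; plate controls were DMSO-treated mutant yeast for no effect and medium wells lacking yeast for full effect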
tim10-1 inh: inhibits growth of tim10-1 mutant yeast | S. cerevisiae tim10-1 ts strain growth, BacTiter-Glo, 24 h | inhibition, % at 20 µM | 330,000 tested, 2.2% active;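 active = inhibition of at least 40%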;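 note: mutant grown at 25 °C; 0% = DMSO wells with yeast and 100% = wells holding no yeast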
NLRP3 yeast inh: NALP3 inhibition in yeast; Yeast reconstituted NLRP3/ASC/caspase-1, beta-gal luminescence, 24 h; 330,000 tested, 0.39% active; inhibition, % at 10 µM;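 active = inhibition of 50% or more; inactive = inhibition below 50%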;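 note: plate controls were induced DMSO wells for no effect and uninduced yeast grown without galactose for full effect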
SKKanGAS inh: SKKanGAS growth inhibition. inhibition, % at 7.5 µM. AID 1662. 300,000 tested, 1.3% active. S. pyogenes SKKanGAS, kanamycin growth, BacTiter-Glo, 6 h;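 active = mean replicate score, as percent of positive control median, at least 50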;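 note: strain carries kanamycin resistance gene driven by streptokinase promoter and grows in 40 µg/ml kanamycin; loss of luminescence reflects streptokinase promoter inhibition or plain growth inhibition; 0% = median of DMSO wells and 100% = positive control at its reference dose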
TIM10 inh: inhibits growth of TIM10 yeast strain; S. cerevisiae TIM10 strain growth, BacTiter-Glo luminescence, 24 h; inhibition, % at 10 µM; 330,000 tested, 1.4% active; AID 463195;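 active = inhibition of 40% or more at the single tested concentration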;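 note: wild-type TIM10 isogenic control strain grown at permissive 25 °C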
PfHsp90 yeast 2: growth inhibition of yeast expressing Plasmodium Hsp90; S. cerevisiae expressing PfHsp90, BacTiter-Glo ATP, 48 h; yeast lacking PDR1 and PDR3 efflux regulators; 310,000 tested, 0.32% active; AID 504621; inhibition, % at 9.4 µM;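 active = every replicate shows inhibition above about 80%, whatever the replicate mean, limit read from the data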;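 note: 0% = DMSO neutral controls and 100% = 20 µM radicicol positive controls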
* hit, by the source's call; / = no result shown. Most compounds without a hit are left out; they make up all but 4.5% or so of the library.

SMILES	tim23-1 inh	tim10-1 inh	NLRP3 yeast inh	SKKanGAS inh	TIM10 inh	PfHsp90 yeast 2
COc1ccc(/C=C/c2ccc3cccc(O)c3n2)cc1Br	-5	18	-6	93*	10	-1
Cc1cccc(Nc2nc(N)c([N+](=O)[O-])c(N3CC(C)CC(C)C3)n2)c1 (stereo not given)	29	-3	6	24	16	101*
O=C(CN1C(=O)C(c2ccccc2)Oc2cccnc21)NCc1ccccc1F (stereo not given)	32	35	17	0	-4	-3
O=C(CSc1nnc(-c2ccncc2)n1-c1ccccc1)NCC1CCCO1 (stereo not given)	1	-10	17	/	-9	2
CC(Oc1ccc(Cl)cc1C(N)=O)C(=O)N1CCc2ccccc21 (stereo not given)	-7	-31	15	/	-52	-5
COc1nnc(-c2ccc(N3CCOCC3)c(NC(C)=O)c2)c2ccccc12	20	22	12	-5	6	-10
CCN(Cc1ccccc1)S(=O)(=O)c1ccc(C(=O)Nc2nnc(C3CC3)o2)cc1	17	23	10	98*	0	-40
COc1ccccc1C(=O)Nc1nnc(S(=O)(=O)N2CCN(c3ccc(F)cc3)CC2)s1	12	24	13	54*	-4	12
COc1cccc(OC)c1OC(=O)c1ccccc1	/	/	/	/	/	29
Cc1nc(N2CCN(c3ccccc3)CC2)[nH]c(=O)c1C	-2	-3	0	-5	-2	2
COc1ccc(CN(C)S(=O)(=O)c2nnc(NC(=O)c3ccccc3Br)s2)cc1	14	20	-3	59*	20	-5
O=C(Cc1ccc([N+](=O)[O-])cc1)Nc1cccc(C(=O)N2CCCCC2)c1	6	5	16	/	2	2
COc1ccc(/C=C/C(=O)c2c(C)nc3ccccn23)cc1	22	23	-2	51*	17	/
CN1CCN(c2nc(-c3ccccn3)nc3ccccc23)CC1	-39	-8	-3	2	-57	5
COc1cccc(C(=O)OCC(=O)Nc2nnc(-c3ccccc3)o2)c1	4	8	12	68*	5	/
COc1ccc(Cn2c(C3CCCCC3)nc3c(c(=O)c4ccccc4n3C)c2=O)cc1	10	-7	1	70*	4	/
O=C(CC1(O)C(=O)Nc2ccccc21)c1cccc(-n2cccc2)c1 (stereo not given)	-3	7	12	-7	-2	9
O=C(Nc1nnc(-c2ccncc2)o1)c1ccc(Br)s1	6	-2	3	53*	-16	-15
COCCOc1ccc(C(F)(F)F)cc1NC(=O)COC(=O)Cc1c[nH]c2ccccc12	33	8	25	/	10	-21
O=C(O)C1CC(c2ccccc2)=Nc2ccccc2S1 (stereo not given)	45	4	28	-1	-1	4
Cc1nc(N)nc(N)c1/C=C/C(C)(C)c1ccc(Cl)cc1	/	/	/	97*	/	-8
CCC(C)[C@H]1CNCCN1CCC12CC3CC(CC(C3)C1)C2 (stereo not given in full)	21	16	15	/	-1	3
Cc1nnc(NC(=O)c2cc(S(=O)(=O)N3CCCCC3)ccc2Cl)s1	1	11	-8	8	3	-3
COc1ccc(CN(C)C(=O)C(Cc2ccccc2)NC(=O)c2ccccc2)c(OC)c1 (stereo not given)	22	21	9	-2	10	-1
CCc1nnc(NC(=O)c2ccc(S(=O)(=O)N3CCCc4ccccc43)cc2)o1	22	32	-3	86*	36	5
SMILES	tim23-1 inh	tim10-1 inh	NLRP3 yeast inh	SKKanGAS inh	TIM10 inh	PfHsp90 yeast 2
CCOC(=O)c1c(CCl)nc2ccccc2c1-c1ccccc1	29	-8	10	12	-10	-13
CC(C)c1ccc(COC(=O)CN2C(=O)NC3(CCCCC3C)C2=O)cc1 (stereo not given)	37	32	9	/	15	/
CC(C)C[C@H](NC(=O)c1nc[nH]c1C(=O)NCc1ccccc1)C(=O)OCc1ccccc1	15	15	7	54*	8	-1
COc1cc(/C=C(\NC(=O)c2ccccc2)C(=O)Nc2nccs2)ccc1OC(C)=O	6	20	-3	2	-7	-17
O=C(Nc1ccccc1)Nc1ccccc1NS(=O)(=O)c1cccs1	7	5	-5	-4	1	-1
O=C(N/N=C/c1cc(Br)cs1)c1ccc2c(c1)OCCO2	46	-41	32	34	20	/
CC(=O)c1cccc(S(=O)(=O)N2CCn3cccc3C2C)c1 (stereo not given)	4	12	14	/	0	/
COc1ccc(C(C[N+](=O)[O-])C2(c3ccc(OC)c(OC)c3)C(=O)c3ccccc3C2=O)cc1 (stereo not given)	/	/	/	22	/	105*
O=C1Nc2ccc(Br)cc2C1(O)c1ccccc1 (stereo not given)	11	21	15	5	0	-22
CCCCn1c(SCC(=O)c2ccccc2)nc2c1c(=O)[nH]c(=O)n2C	6	-1	1	80*	-1	-13
CCCc1nc(NC2CCCCC2)c(C#N)c2c1COC(C)(C)C2	16	11	0	60*	9	-11
O=C(Nc1cc2c3c(c1)CC(=O)N3CCC2)C1CC1	18	12	10	13	5	-1
CN(C(=O)CSc1ccc(S(=O)(=O)N2CCCCC2)cn1)c1ccccc1	38	29	16	/	23	-7
C=CCn1c(COc2ccccc2)nnc1SCC(=O)N/N=C/c1cc(Cl)ccc1O	22	12	15	63*	11	0
CCCCCCOC(=O)/C=C/c1c(C)[nH]c(=O)[nH]c1=O	3	9	8	86*	1	0
Cc1ccc(Cc2cnc(N3C(=N)SC(c4ccccc4)C3=O)s2)cc1 (stereo not given)	10	35	3	104*	28	-16
O=[N+]([O-])c1ccc(N/N=C/c2c[nH]c3ccccc23)c(S(=O)(=O)Nc2ccc(Cl)cc2)c1	12	20	28	77*	7	-2
COc1cccc(OC)c1C(=O)Nc1ccc2c(c1)N(S(=O)(=O)c1cccs1)CCC2	15	19	3	-7	16	1
CC(=O)NC(=S)Nc1ccc(NC(=S)NC(=O)/C=C/c2ccco2)cc1	9	5	10	83*	6	4
CCOc1ccc(-n2c(-c3ccccc3)nnc2-c2ccccc2)cc1	7	21	25	0	28	-12
CCOc1ccc(/C=N/NC(=O)C(O)c2ccccc2)c(O)c1 (stereo not given)	16	6	15	2	10	12
Cc1ccc(-n2cc(CCCCCCCCC(=O)O)nn2)cc1	-6	-4	12	3	2	25

From PubChem BioAssay
